In PubChem BioAssay AID1159580 (chemical genetic matrix, 2015):
Out of some 5,500 compounds screened, about 2,000 (36%) were called active. Another 18% or so got no clear call; they are omitted. Cut-off read from the data, not from the text of the source: active = normalized growth mostly below about 0.91 (no sharp cut-off); inconclusive = no clear call, values can overlap the other calls; inactive = mostly above about 0.92. The list shows a part of the results.

Assay: chemical genetic growth profiling, strain panel (AID 1159580);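 note: tested at 20 µM; growth read once vehicle control cultures reached saturation at 30 °C; 1 = growth at the plate median or of vehicle wells; lower values mean less growth of the strain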
Conditions: growth OD

Measured: normalized growth

N[C@H](Cc1ccccc1)C(=O)O
inactive: S. cerevisiae deletion strains, locus YJR043C, strain POL32, active compounds read low 1.01 | S. cerevisiae deletion strains, locus YJR066W, strain TOR1, active compounds read low 0.943 | S. cerevisiae deletion strains, locus YKL009W, strain mrt4, active compounds read low 1.01 | S. cerevisiae deletion strains, locus YKL068W, active compounds read low 1.01 | S. cerevisiae deletion strains, locus YKL085W, strain MDH1 (second series), active compounds read low 1.01 | S. cerevisiae deletion strains, locus YKL085W, strain MDH1, active compounds read low 1.01 | S. cerevisiae deletion strains, locus YKL160W, strain elf1, active compounds read low 1.04 | S. cerevisiae deletion strains, locus YKL190W, strain CNB1, active compounds read low 1.02 | S. cerevisiae deletion strains, locus YKR001C, strain vps1, active compounds read low 0.997 | S. cerevisiae deletion strains, locus YKR026C, strain gcn3, active compounds read low 0.988 | S. cerevisiae deletion strains, locus YKR091W, strain srl3, active compounds read low 1 | S. cerevisiae deletion strains, locus YLL001W, strain dnm1, active compounds read low 0.973 | S. cerevisiae deletion strains, locus YLL026W, active compounds read low 0.984 | S. cerevisiae deletion strains, locus YLL041C, strain sdh2, active compounds read low 1 | S. cerevisiae deletion strains, locus YLR027C, strain aat2, active compounds read low 1 | S. cerevisiae deletion strains, locus YLR039C, strain RIC1, active compounds read low 1.02 | S. cerevisiae deletion strains, locus YLR058C, strain SHM2, active compounds read low 1.02 | S. cerevisiae deletion strains, locus YLR102C, strain apc9, active compounds read low 0.995 | S. cerevisiae deletion strains, locus YLR113W, strain HOG1, active compounds read low 1.05 | S. cerevisiae deletion strains, locus YLR221C, strain rsa3, active compounds read low 0.975 | S. cerevisiae deletion strains, locus YLR258W, strain gsy2, active compounds read low 1.03 | S. cerevisiae deletion strains, locus YLR262C, strain YPT6 (second series), active compounds read low 0.987 | S. cerevisiae deletion strains, locus YLR262C, strain YPT6, active compounds read low 1.04 | S. cerevisiae deletion strains, locus YLR268W, strain sec22, active compounds read low 0.994 | S. cerevisiae deletion strains, locus YLR320W, strain mms22, active compounds read low 0.949 | S. cerevisiae deletion strains, locus YLR330W, strain CHS5, active compounds read low 1.02 | S. cerevisiae deletion strains, locus YLR342W, strain FKS1 (second series), active compounds read low 1 | S. cerevisiae deletion strains, locus YLR342W, strain FKS1, active compounds read low 1.02 | S. cerevisiae deletion strains, locus YLR357W, strain rsc2, active compounds read low 1.01 | S. cerevisiae deletion strains, locus YLR370C, strain arc18, active compounds read low 1 | S. cerevisiae deletion strains, locus YLR371W, strain rom2, active compounds read low 0.982 | S. cerevisiae deletion strains, locus YLR384C, strain iki3, active compounds read low 0.991 | S. cerevisiae deletion strains, locus YLR418C, strain cdc73, active compounds read low 0.975 | S. cerevisiae deletion strains, locus YML016C, strain PPZ1, active compounds read low 1.01 | S. cerevisiae deletion strains, locus YML032C, strain rad52, active compounds read low 0.986 | S. cerevisiae deletion strains, locus YML120C, strain ndi1, active compounds read low 0.987 | S. cerevisiae deletion strains, locus YML124C, strain tub3, active compounds read low 0.997 | S. cerevisiae deletion strains, locus YMR058W, strain fet3, active compounds read low 0.987 | S. cerevisiae deletion strains, locus YMR078C, strain ctf18, active compounds read low 1 | S. cerevisiae deletion strains, locus YMR125W, strain sto1, active compounds read low 1 | S. cerevisiae deletion strains, locus YMR129W, active compounds read low 0.978 | S. cerevisiae deletion strains, locus YMR205C, strain PFK2, active compounds read low 0.985 | S. cerevisiae deletion strains, locus YMR223W, strain ubp8, active compounds read low 1.01 | S. cerevisiae deletion strains, locus YMR231W, strain pep5, active compounds read low 0.984 | S. cerevisiae deletion strains, locus YMR263W, strain SAP30, active compounds read low 1.01 | S. cerevisiae deletion strains, locus YMR307W, strain GAS1, active compounds read low 1.01 | S. cerevisiae deletion strains, locus YNL067W, strain RPL9B, active compounds read low 1.02 | S. cerevisiae deletion strains, locus YNL071W, strain lat1, active compounds read low 0.983 | S. cerevisiae deletion strains, locus YNL128W, strain TEP1, active compounds read low 1.02 | S. cerevisiae deletion strains, locus YNL153C, strain GIM3, active compounds read low 1.03 | S. cerevisiae deletion strains, locus YNL183C, strain NPR1, active compounds read low 0.988 | S. cerevisiae deletion strains, locus YNL209W, strain ssb2, active compounds read low 1.02 | S. cerevisiae deletion strains, locus YNL233W, strain BNI4, active compounds read low 1.01 | S. cerevisiae deletion strains, locus YNL248C, strain rpa49, active compounds read low 1 | S. cerevisiae deletion strains, locus YNL250W, strain rad50, active compounds read low 1 | S. cerevisiae deletion strains, locus YNL271C, strain bni1, active compounds read low 1.01 | S. cerevisiae deletion strains, locus YNL298W, strain CLA4, active compounds read low 1.02 | S. cerevisiae deletion strains, locus YNL307C, strain MCK1, active compounds read low 0.993 | S. cerevisiae deletion strains, locus YNL322C, strain KRE1 (second series), active compounds read low 1.03 | S. cerevisiae deletion strains, locus YNR049C, strain mso1, active compounds read low 1 | S. cerevisiae deletion strains, locus YNR052C, strain pop2, active compounds read low 1.01 | S. cerevisiae deletion strains, locus YOL006C, strain TOP1, active compounds read low 1.03 | S. cerevisiae deletion strains, locus YOL012C, strain htz1 2.29 | S. cerevisiae deletion strains, locus YOL147C, strain pex11, active compounds read low 1.01 | S. cerevisiae deletion strains, locus YOR001W, strain rrp6, active compounds read low 0.943 | S. cerevisiae deletion strains, locus YOR061W, strain CKA2, active compounds read low 1.02 | S. cerevisiae deletion strains, locus YOR069W, strain VPS5, active compounds read low 1.01 | S. cerevisiae deletion strains, locus YOR070C, strain gyp1, active compounds read low 0.983 | S. cerevisiae deletion strains, locus YOR080W, strain dia2, active compounds read low 0.988 | S. cerevisiae deletion strains, locus YOR083W, strain WHI5, active compounds read low 0.991 | S. cerevisiae deletion strains, locus YOR106W, strain vam3, active compounds read low 1.03 | S. cerevisiae deletion strains, locus YOR136W, strain idh2, active compounds read low 1 | S. cerevisiae deletion strains, locus YOR144C, strain elg1, active compounds read low 0.999 | S. cerevisiae deletion strains, locus YOR184W, strain ser1, active compounds read low 0.994 | S. cerevisiae deletion strains, locus YOR231W, strain MKK1, active compounds read low 1.08 | S. cerevisiae deletion strains, locus YOR265W, strain rbl2, active compounds read low 0.992 | S. cerevisiae deletion strains, locus YOR270C, strain vph1, active compounds read low 0.986 | S. cerevisiae deletion strains, locus YOR290C, strain snf2, active compounds read low 1.02 | S. cerevisiae deletion strains, locus YOR316C, strain cot1, active compounds read low 1 | S. cerevisiae deletion strains, locus YPL051W, strain arl3, active compounds read low 1.01 | S. cerevisiae deletion strains, locus YPL078C, strain atp4, active compounds read low 1.03 | S. cerevisiae deletion strains, locus YPL106C, strain sse1, active compounds read low 1.03 | S. cerevisiae deletion strains, locus YPL240C, strain hsp82, active compounds read low 0.994 | S. cerevisiae deletion strains, locus YPL256C, strain CLN2, active compounds read low 1.06 | S. cerevisiae deletion strains, locus YPR119W, strain clb2, active compounds read low 0.995 | S. cerevisiae deletion strains, locus YPR141C, strain kar3, active compounds read low 1 | S. cerevisiae deletion strains, locus YPR163C, strain tif3, active compounds read low 1 | S. cerevisiae deletion strains, locus YPR167C, strain met16, active compounds read low 1 | S. cerevisiae deletion strains, strain wtn01, active compounds read low 0.996 | S. cerevisiae strains, strain wild type, active compounds read low 1.01
